Molecular target: PIK3AP1
Test: pooled miR-30 sensor sort-seq; sequence = guide strand
Settings: shRNA
Further: reference of the scale not given here.

Row | Sequence | sensor-assay potency score (higher = more potent)
1 | TTAAGGTCAACAGTCATGCTAT | -0.337
2 | TTACTTGTGCTACTTGCTGTGC | -0.439
3 | TACTCGTCGATGAACTGCCGCA | -0.193
4 | TAGCCGTTTAAGATTTTCCTGC | -0.144
5 | TTGCCTTCTAAAAACTTGCGGA | -0.361
6 | TTCGATTAAGTCTTCATCCTTT | 0.829
7 | TTCCTCTTTAATGTGACTCTTG | -0.151
8 | TAGACGATGAGGATGTCGCATC | -0.908
9 | TTGTCATCATATCTTCTTCTTC | -0.605
10 | TTCTTCAGTCCATACTTCGCAG | -0.885
11 | AAGTCTAGGAACTCCTCGCTGT | 0.0251
12 | TTTAATGTGACTCTTGAGCATG | -0.893

Molecular target: PIK3R4
Test: as above
Settings: shRNA

Row | Sequence | sensor-assay potency score (higher = more potent)
13 | TTATTTTCATATCTGAGCCAGC | -0.787
14 | TATCTGAAAAATAACTCTCTAC | -0.529
15 | TTTTGTAGCAGTCCTAACTGGC | -0.0245
16 | TTACAGTAGACATCAGCTGTAC | 0.0221
17 | TTCAATTTTATTTAGCACTTGT | 0.585
18 | TTTTATTTAGCACTTGTTCAGG | -0.266
19 | TAATAGCTTACAACCATCTTTT | -0.784
20 | TTCCTTTAAAACACTGAGCAGA | -0.752
21 | TTGTCTCGCACATACTGCCTAA | -0.86
22 | TAAACTAGTCAAGTACATCTTA | 0.418
23 | TAGCAAAGTAACAACTTTCTGC | 0.5

From the OligoGym collection
